# Data: PubChem BioAssay (NCATS)
# Values joined by “and” are separate entries in the source; they are usually repeats but may differ in a detail not shown here. Equal entries are not always repeated. Results filed as inconclusive are left out. Active and inactive are the calls of the source. Unless noted, the call rests on the fitted dose curve; in most records, active means well fitted curve in the direction sought with a large enough effect; inconclusive means small, poorly fitted or top-dose-only effect, or another doubt; inactive means no such curve, though single readings can be large; an effect the other way counts as inactive or inconclusive.
# Assays:
# [1] = target: Luciferin 4-monooxygenase (Photinus pyralis) (UniProt P08659); assay: Biochemical firefly luciferase enzyme assay for NPC (AID 624030); further: nearly all actives have a fitted effect of over 70% in size; further: potency means the concentration at half of the fitted maximal effect
# Method in brief: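 Purified P. pyralis luciferase at 10 nM in 50 mM Tris Acetate (final), luminescence read within 5 minutes of enzyme addition to compounds. Activity normalised to PTC124 versus DMSO; concentration-response curves classed by r2, magnitude and activity.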
# [2] = S16 Schwann cell viability assay (CellTiter-Glo assay) (AID 624031);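 further: native untransfected S16 rat Schwann cells; cellular ATP luminescence as a viability measure; plate controls were DMSO-treated cells for no effect and cell-free wells for full effect; nearly all actives have a fitted effect of over 70% in size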
# Method in brief: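 Parental S16 cells, 24 h compound, 37 °C. ATP-luminescence viability; DMSO = 0% activity, empty wells as reference; curves classified by fit quality and efficacy.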
# [3] = S16 Schwann cell PMP22 intronic element firefly luciferase assay (AID 624032); further: nearly all actives have a fitted effect of over 30% in size; further: potency means the concentration at half of the fitted maximal effect
# Method in brief: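 Rat S16 Schwann cells stably carrying firefly luciferase driven by a PMP22 intronic element, in 10% FBS, treated 24 h at 37 C. ONE-Glo luminescence normalized to PTC124 control and DMSO (0%); curves classed by r2, magnitude and activity.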
# [4] = S16 Schwann cell PMP22 intronic element beta-lactamase assay (AID 624044; calls by dose curve;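 further: 0% = DMSO and -100% = potassium clavulanate positive control; nearly all actives have a fitted effect of over 15% in size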)
# Method in brief: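 Beta-lactamase reporter under a PMP22 intronic regulatory element in stable S16 rat Schwann cells; 24 h compound exposure. 460 nm blue signal normalized between DMSO (0%) and potassium clavulanate, with 535 nm FRET tracking viability; curves classed by r2 and response.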
# [5] = target: Voltage-gated inwardly rectifying potassium channel KCNH2 (Homo sapiens) (UniProt Q12809); assay: qHTS Assay for Small Molecule Inhibitors of the Human hERG Channel Activity (AID 588834);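 further: top concentration of the series differs between compounds; on the % scale 0 is the no-effect control and ±100 the full control effect; lower thallium flux fluorescence means stronger hERG block; nearly all actives have a fitted effect of over 50% in size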
# Method in brief: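 Step 1: BacMam hERG transduction of U2OS, 4 hrs RT. Step 2: overnight 37 °C, plate 2000 cells/well, 4 hr. Step 3: FluxOR load, compound 10 min, stimulate, read fluorescence.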
# [6] = Cytotoxicity counterscreen for NFkB agonists and antagonists (AID 624476);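 further: cells exposed to compound for 48 hours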; further: potency means the concentration at half of the fitted maximal effect
# [7] = qHTS Assay for Identification of Small Molecule Agonists for NFkB Signaling Pathway. (AID 624478);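 further: compounds tested together with TNF alpha at its EC50 of 10 pM; 0% is about no effect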
# Method in brief: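 Compounds were added with 10 pM TNF alpha (EC50 level) to ME-180 NFkB-bla cells in low-serum Opti-MEM and incubated 5 hrs at 37 C. Beta-lactamase FRET read-out used 405 nm excitation and 460 and 530 nm emission.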
# [8] = qHTS Assay for Identification of Small Molecule Antagonists for NFkB Signaling Pathway. (AID 624479; calls by dose curve;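 further: pathway stimulated with TNF alpha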; further: potency means the concentration at half of the fitted maximal effect)
# [9] = Cell Proliferation Assay against the TMD8 Cell Line (AID 651645); settings: TMD8 DLBCL cell line proliferation/viability; at 46.1 µM (top of the series);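 further: cells exposed to compound for 48 h before reading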
# Method in brief: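 500 TMD8 cells/well, RPMI + Glutamax, no phenol red, 5% FBS; cpd added immediately; 48 h, 37C, 5% CO2; CellTiter-Glo, luminescence. Controls: DMSO = 100%, bortezomib 9.2 uM final = 0%.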
# [10] = Cell Proliferation Assay against the HBL1 Cell Line (AID 651646); settings: HBL1 DLBCL cells; at 46.1 µM (top of the series);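 further: cells exposed to compound for 48 h before reading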
# Method in brief: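 HBL1, 500 cells/well, RPMI no phenol red + 5% FBS; cpd pinned, 48 h 37C/5% CO2; CellTiter-Glo, 15 min RT, luminescence. % activity: DMSO = 100%, bortezomib 9.2 uM final = 0%.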
# [11] = Cell Proliferation Assay against the TMD8 Cell Line (Caspase readout at 16 hrs) (AID 651712); further: potency means the concentration at half of the fitted maximal effect
# Method in brief: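 Caspase-Glo luminescence after 16 h compound exposure of TMD8 cells, 37 °C, 5% CO2. Medium: RPMI without phenol red, 5% FBS. Normalisation: DMSO = 0%, bortezomib 9.2 uM final = 100%.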
# [12] = Cell Proliferation Assay against the TMD8 Cell Line (Caspase readout at 8 hrs) (AID 651713); further: potency means the concentration at half of the fitted maximal effect
# Method in brief: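 Apoptosis read-out: Caspase-Glo luminescence after 8 h compound exposure of TMD8 lymphoma cells at 37C, 5% CO2. Signals were normalized as percent activity between DMSO and bortezomib (9.2 uM final) controls.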
# Chain of Luciferin 4-monooxygenase (Photinus pyralis) (P08659 whole entry, looked up): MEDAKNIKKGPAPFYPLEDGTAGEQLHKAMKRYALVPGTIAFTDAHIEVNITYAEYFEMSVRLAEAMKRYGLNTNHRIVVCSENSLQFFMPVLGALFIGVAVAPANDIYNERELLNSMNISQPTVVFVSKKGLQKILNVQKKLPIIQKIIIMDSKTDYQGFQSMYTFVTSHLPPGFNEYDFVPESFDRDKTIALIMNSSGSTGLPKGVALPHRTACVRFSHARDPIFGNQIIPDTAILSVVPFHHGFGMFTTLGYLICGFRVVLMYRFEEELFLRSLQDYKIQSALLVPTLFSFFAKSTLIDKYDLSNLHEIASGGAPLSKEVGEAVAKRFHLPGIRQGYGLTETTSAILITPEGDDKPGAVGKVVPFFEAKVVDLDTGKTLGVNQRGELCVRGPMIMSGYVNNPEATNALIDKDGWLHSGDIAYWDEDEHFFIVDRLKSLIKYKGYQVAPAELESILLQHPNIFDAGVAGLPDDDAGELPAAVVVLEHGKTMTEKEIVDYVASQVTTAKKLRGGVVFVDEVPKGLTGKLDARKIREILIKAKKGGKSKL
# Chain of Voltage-gated inwardly rectifying potassium channel KCNH2 (Homo sapiens) (Q12809 whole entry, looked up): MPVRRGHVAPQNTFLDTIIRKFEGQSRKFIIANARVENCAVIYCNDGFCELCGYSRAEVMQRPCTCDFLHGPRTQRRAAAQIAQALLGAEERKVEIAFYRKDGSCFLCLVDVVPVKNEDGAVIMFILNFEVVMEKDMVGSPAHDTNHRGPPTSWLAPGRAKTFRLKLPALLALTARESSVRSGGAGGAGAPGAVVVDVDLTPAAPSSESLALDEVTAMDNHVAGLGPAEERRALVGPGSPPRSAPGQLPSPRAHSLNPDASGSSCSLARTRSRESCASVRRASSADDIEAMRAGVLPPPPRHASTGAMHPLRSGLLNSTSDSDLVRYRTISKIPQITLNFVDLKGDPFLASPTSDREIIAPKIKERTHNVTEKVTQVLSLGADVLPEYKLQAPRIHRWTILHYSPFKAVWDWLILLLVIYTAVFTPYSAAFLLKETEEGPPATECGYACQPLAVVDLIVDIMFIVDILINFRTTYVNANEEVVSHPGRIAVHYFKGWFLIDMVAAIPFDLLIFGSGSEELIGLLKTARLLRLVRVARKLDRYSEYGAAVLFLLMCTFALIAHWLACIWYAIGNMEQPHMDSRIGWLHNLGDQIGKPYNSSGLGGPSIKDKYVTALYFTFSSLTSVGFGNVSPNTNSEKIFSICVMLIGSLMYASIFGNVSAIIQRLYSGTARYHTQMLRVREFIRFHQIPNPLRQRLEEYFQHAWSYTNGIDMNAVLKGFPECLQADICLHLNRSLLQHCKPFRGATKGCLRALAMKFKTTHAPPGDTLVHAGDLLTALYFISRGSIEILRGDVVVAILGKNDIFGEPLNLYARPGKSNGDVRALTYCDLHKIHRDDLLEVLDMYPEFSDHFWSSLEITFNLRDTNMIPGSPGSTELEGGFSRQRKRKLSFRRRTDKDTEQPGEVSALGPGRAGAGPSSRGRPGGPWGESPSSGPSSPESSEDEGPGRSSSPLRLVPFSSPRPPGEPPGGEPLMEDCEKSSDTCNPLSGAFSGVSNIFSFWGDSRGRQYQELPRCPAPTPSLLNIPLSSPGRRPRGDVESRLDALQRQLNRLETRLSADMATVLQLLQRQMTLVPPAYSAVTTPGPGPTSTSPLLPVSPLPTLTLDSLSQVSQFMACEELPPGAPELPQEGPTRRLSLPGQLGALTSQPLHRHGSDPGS
compound,measurement,setting,value
CC1(C)O[C@@H]2C[C@@H]3[C@H]4C[C@@H](F)C5=CC(=O)C=C[C@]5(C)[C@@]4(F)[C@@H](O)C[C@]3(C)[C@]2(C(=O)CO)O1,Potency,[1],inactive
same,outcome,[2],inactive
same,Potency,[3],inactive
same,Potency,[4],inactive
CCC1=C[C@@H]2CN(C1)Cc1c([nH]c3ccccc13)[C@@](C(=O)OC)(c1cc3c(cc1OC)N(C)[C@@H]1[C@@](O)(C(=O)OC)[C@H](OC(C)=O)[C@]4(CC)C=CCN5CC[C@]31[C@@H]54)C2,Potency,[1],inactive
same,outcome,[2],inactive
same,Potency,[3],907 nM (active)
Cc1nc2ccc(CN(C)c3ccc(C(=O)N[C@@H](CCC(=O)O)C(=O)O)s3)cc2c(=O)[nH]1,Potency,[5],inactive
same,Potency,[1],inactive
CN(C)CC=CC(=O)Nc1cc2c(Nc3ccc(F)c(Cl)c3)ncnc2cc1O[C@H]1CCOC1,Potency,[6],29.6 µM (active)
same,outcome,[7],inactive
same,Potency,[8],13.3 µM (active)
same,viability (% of control),[9],0.0294%
same,"viability, percent of control",[10],1.34%
COc1cc(C(=O)NS(=O)(=O)c2ccccc2C)ccc1Cc1cn(C)c2ccc(NC(=O)OC3CCCC3)cc12,Potency,[1],16100 nM (active)
same,outcome,[2],inactive
same,Potency,[3],inactive
same,Potency,[4],inactive
CNC(=O)c1cc(Oc2ccc(NC(=O)Nc3cc(C(C)(C)C)nn3-c3ccc4ncccc4c3)c(F)c2)ccn1,Potency,[6],2.64 µM (active)
same,outcome,[7],inactive
same,Potency,[8],0.0421 µM (active)
same,viability (% of control),[9],2.72%
same,"viability, percent of control",[10],58.7%
same,Potency,[11],inactive
CN(c1ncccc1CNc1nc(Nc2ccc3c(c2)CC(=O)N3)ncc1C(F)(F)F)S(C)(=O)=O,Potency,[6],10.5 µM (active)
same,outcome,[7],inactive
same,Potency,[8],1.49 µM (active)
same,viability (% of control),[9],-0.0421%
same,"viability, percent of control",[10],40.9%
same,Potency,[12],8.33 µM (active)
O=C(NCCS(=O)(=O)c1ccc(C(F)(F)F)cn1)c1ccc(Cl)cc1,Potency,[6],inactive
same,outcome,[7],inactive
same,Potency,[8],inactive
same,viability (% of control),[9],96.1%
same,"viability, percent of control",[10],92%
same,Potency,[11],inactive
Nc1nc(-c2nn(Cc3ccccc3F)c3ncccc23)nc(N)c1N1CCOCC1,Potency,[6],inactive
same,outcome,[7],inactive
same,Potency,[8],inactive
same,Potency,[11],inactive
same,Potency,[12],inactive
COc1cc2ncn(-c3cc(OCc4ccccc4C(F)(F)F)c(C(N)=O)s3)c2cc1OC,Potency,[6],inactive
same,outcome,[7],inactive
same,Potency,[8],inactive
same,viability (% of control),[9],37.6%
same,"viability, percent of control",[10],41.7%
same,Potency,[12],inactive
C1Cc2[nH]nc(-c3nn[nH]n3)c2C1,Potency,[6],inactive
same,outcome,[7],inactive
same,Potency,[8],inactive
same,viability (% of control),[9],103%
same,"viability, percent of control",[10],91.7%
same,Potency,[11],inactive
Cc1cnc(-c2cnc(NCCNc3ccc(C#N)cn3)nc2-c2ccc(Cl)cc2Cl)[nH]1,Potency,[6],inactive
same,outcome,[7],inactive
same,Potency,[8],14.9 µM (active)
same,viability (% of control),[9],9.76%
same,"viability, percent of control",[10],22.7%
CN1CC[C@@H](c2c(O)cc(O)c3c(=O)cc(-c4ccccc4Cl)oc23)[C@@H](O)C1,Potency,[6],0.132 µM (active)
same,outcome,[7],inactive
same,Potency,[8],0.0149 µM (active)
same,viability (% of control),[9],-0.0054%
same,"viability, percent of control",[10],41.8%
Nc1cc(C(F)(F)F)c(-c2cc(N3CCOCC3)nc(N3CCOCC3)n2)cn1,Potency,[6],0.935 µM (active)
same,outcome,[7],inactive
same,Potency,[8],inactive
same,viability (% of control),[9],3.22%
same,"viability, percent of control",[10],16.8%
same,Potency,[11],2090 nM (active)
C=CCn1c(=O)c2cnc(Nc3ccc(N4CCN(C)CC4)cc3)nc2n1-c1cccc(C(C)(C)O)n1,Potency,[6],1.66 µM (active)
same,outcome,[7],inactive
same,viability (% of control),[9],11.5%
same,"viability, percent of control",[10],31.1%
O=C(O)[C@H](Cc1c[nH]c2ccccc12)N1C(=O)c2ccccc2C1=O,Potency,[6],inactive
same,outcome,[7],inactive
same,Potency,[8],inactive
same,viability (% of control),[9],104%
same,"viability, percent of control",[10],130%
same,Potency,[11],inactive
same,Potency,[12],inactive
CC[C@@H]1C(=O)N(C)c2cnc(Nc3ccc(C(=O)NC4CCC(N5CCN(CC6CC6)CC5)CC4)cc3OC)nc2N1C(C)C (some centres not stated),Potency,[6],13.2 µM (active)
same,outcome,[7],inactive
same,Potency,[8],5.3 µM (active)
same,viability (% of control),[9],3.58%
same,"viability, percent of control",[10],4.22%
same,Potency,[12],26.4 µM (active)
NC(=O)c1c(OCc2c(F)cc(Br)cc2F)nsc1NC(=O)NCCCCN1CCCC1,Potency,[6],inactive
same,outcome,[7],inactive
same,viability (% of control),[9],8.16%
same,"viability, percent of control",[10],4.14%
same,Potency,[11],inactive
O=C(C=Cc1cccnc1)NCCCCC1CCN(C(=O)c2ccccc2)CC1,Potency,[6],inactive
same,outcome,[7],inactive
same,Potency,[8],inactive
same,viability (% of control),[9],7.31%
same,"viability, percent of control",[10],53.4%
same,Potency,[11],inactive
same,Potency,[12],inactive
CCN1CCN(Cc2ccc(-c3cc4c(N[C@H](C)c5ccccc5)ncnc4[nH]3)cc2)CC1,Potency,[6],33.2 µM (active)
same,outcome,[7],inactive
same,Potency,[8],16.8 µM (active)
same,viability (% of control),[9],1.56%
same,"viability, percent of control",[10],1.9%
same,Potency,[11],16600 nM (active)
COc1cccc2nc(-c3cccs3)nc(NN3C(=O)C=C(C)C3=O)c12,Potency,[6],inactive
same,outcome,[7],inactive
same,Potency,[8],0.841 µM (active)
same,viability (% of control),[9],3.01%
same,"viability, percent of control",[10],3.09%
same,Potency,[12],0.166 µM (active)
CC(C)CC(=O)Nc1n[nH]c2c1CN(C(=O)C1CCN(C)CC1)C2(C)C,Potency,[6],2.35 µM (active)
same,outcome,[7],inactive
same,Potency,[8],0.266 µM (active)
same,viability (% of control),[9],4.73%
same,"viability, percent of control",[10],49.6%
O=C(NC1CCNCC1)c1[nH]ncc1NC(=O)c1c(Cl)cccc1Cl,Potency,[6],209 nM (active) and 296 nM (active)
same,outcome,[7],inactive
same,Potency,[8],33.5 nM (active) and 66.8 nM (active)
same,viability (% of control),[9],1.51% and 1.72%
same,"viability, percent of control",[10],45.8% and 42.8%
same,Potency,[11],118 nM (active)
same,Potency,[12],332 nM (active) and 264 nM (active)
